Experimental data from article PMC4336329 (PLoS ONE, 2015).
Hit rate of the full screen: of about 310,000 compounds, about 2,200 (0.71%) showed an effect of 50% or more. The effect is printed as a negative number. For the sample, strong results were picked, then their nearest neighbours and some compounds at random.

The compounds below were run against human ether-à-go-go-related gene (hERG) potassium channel (human, UniProt Q12809) (assay: primary screen, population patch clamp on CHO cells stably expressing hERG; higher = less effect of the substance).
Sequence of human ether-à-go-go-related gene (hERG) potassium channel (Q12809 whole entry, looked up): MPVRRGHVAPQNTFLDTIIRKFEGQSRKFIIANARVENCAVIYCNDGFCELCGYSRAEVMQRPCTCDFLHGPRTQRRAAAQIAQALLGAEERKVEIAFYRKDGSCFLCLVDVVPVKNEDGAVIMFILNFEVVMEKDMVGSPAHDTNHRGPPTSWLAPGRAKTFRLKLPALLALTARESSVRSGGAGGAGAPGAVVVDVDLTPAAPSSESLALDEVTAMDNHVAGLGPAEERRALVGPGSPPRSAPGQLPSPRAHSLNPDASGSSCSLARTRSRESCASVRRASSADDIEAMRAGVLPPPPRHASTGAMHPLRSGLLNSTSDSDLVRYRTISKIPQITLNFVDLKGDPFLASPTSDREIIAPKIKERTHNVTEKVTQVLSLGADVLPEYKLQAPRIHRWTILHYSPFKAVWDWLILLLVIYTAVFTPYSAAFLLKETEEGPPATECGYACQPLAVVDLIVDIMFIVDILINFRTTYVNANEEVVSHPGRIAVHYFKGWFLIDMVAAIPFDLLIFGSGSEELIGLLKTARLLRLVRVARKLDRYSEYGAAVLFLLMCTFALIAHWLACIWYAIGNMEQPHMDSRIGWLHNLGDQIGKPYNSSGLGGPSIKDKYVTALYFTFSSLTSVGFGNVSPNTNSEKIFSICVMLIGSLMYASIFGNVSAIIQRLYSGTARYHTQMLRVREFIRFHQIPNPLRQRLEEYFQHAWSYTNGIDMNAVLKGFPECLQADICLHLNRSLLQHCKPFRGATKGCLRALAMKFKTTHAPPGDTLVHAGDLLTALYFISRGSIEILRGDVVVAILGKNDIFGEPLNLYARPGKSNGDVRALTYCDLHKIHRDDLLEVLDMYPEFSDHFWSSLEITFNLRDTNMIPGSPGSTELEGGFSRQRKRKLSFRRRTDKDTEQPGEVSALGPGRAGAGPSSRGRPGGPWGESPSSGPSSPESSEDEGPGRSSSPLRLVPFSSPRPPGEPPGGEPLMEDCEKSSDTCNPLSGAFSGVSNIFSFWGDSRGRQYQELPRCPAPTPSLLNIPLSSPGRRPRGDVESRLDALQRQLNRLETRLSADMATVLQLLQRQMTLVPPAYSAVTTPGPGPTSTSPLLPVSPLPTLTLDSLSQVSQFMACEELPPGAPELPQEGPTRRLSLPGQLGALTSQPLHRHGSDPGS

Point of comparison: C=CCn1c(SCC(=O)NC(=O)NCC(C)C)nnc1C1CCCCC1, “hERG current change (%, negative = inhibition) at 1uM” value 13.9%. Against it:
- O=C(NCc1ccco1)C1CCN(S(=O)(=O)c2ccccc2C(F)(F)F)CC1 — lower, 12.6%
- COc1cccc(C(=O)NCCS(=O)(=O)N2CCC(C)CC2)c1 — lower, 3.89%
- CC1(C)CN(c2ccc(C(=O)c3ccccc3)cc2)C1=O — lower, 6.95%
- CCCCn1c(N)c(N(CCOC)C(=O)C2CCN(S(=O)(=O)c3ccc(C)cc3C)CC2)c(=O)[nH]c1=O — higher, 14.6%
- Cc1ccccc1OCC(=O)OCC(=O)c1ccc[nH]1 — lower, 10.2%
- CCOC(=O)c1nn(-c2ccccc2C)c2nc(CC(C)C)c(C#N)c(=O)n12 — higher, 15.8%
- O=c1cc(NCc2ccco2)c2ccccc2o1 — lower, 11.6%
- CCS(=O)(=O)N1CCN(c2ccnc3cc(Cl)ccc23)CC1 — lower, -67.4%
- CC(C)S(=O)(=O)N1CCN(c2ccnc3cc(Cl)ccc23)CC1 — lower, -55.2%
- Cl.ClCCN1CCN(c2ccnc3cc(Cl)ccc23)CC1 — lower, 7.03%
- CN(C)S(=O)(=O)N1CCN(c2ccnc3cc(Cl)ccc23)CC1 — lower, -65.6%
- CN(C)S(=O)(=O)N1CCN(c2cc(Cl)ccc2Cl)CC1 — higher, 16.5%
- COc1ccccc1N1CCN(c2ccnc3cc(Cl)ccc23)CC1 — lower, 7.78%
- Oc1ccc(N2CCN(c3ccnc4cc(Cl)ccc34)CC2)cc1 — lower, 5.36%
- Clc1ccc2c(N3CCOCC3)ccnc2c1 — lower, 0.204%
- CS(=O)(=O)N1CCN(c2ccnc3cc(Cl)ccc23)CC1 — lower, -81.3%
- CCC(=O)N1CCN(c2ccnc3cc(Cl)ccc23)CC1 — lower, -25.7%
- Clc1ccc2c(N3CCCC3)ccnc2c1 — lower, -25.9%
- COc1ccc(/C=C2\SC(=S)N(N3CCOCC3)C2=O)c(OC)c1 — lower, 10.2%
- CCOC(=O)c1c(C)[nH]c(C)c1C(=O)CSc1nc2ccccc2[nH]1 — lower, 13.8%
- O=c1c(Cc2ccc(F)cc2)c(O)ccn1CCCn1ccnc1 — higher, 20.5%
- COc1ccc(CCNC(=O)CC(c2ccccc2)c2cccc(C)c2O)cc1OC (stereo not shown) — lower, 6%
- OCCC1CN(Cc2cccc(-c3ccco3)c2)CCN1Cc1ccsc1 (stereo not shown) — lower, -17.3%
- CC(C)NC(=S)N=Nc1c(O)[nH]c2ccc([N+](=O)[O-])cc12 — higher, 18.4%
- Cn1nccc1NC(=O)NC(=O)c1c(Cl)cccc1Cl — lower, 8.82%
- COc1cccc(OC)c1C(=O)Nc1ccncc1 — higher, 17.4%
- COc1cccc(OC)c1C(=O)Nc1ccnn1C — lower, -75.9%
- O=C(Cn1nnc2ccccc21)N1CCCCC1 — lower, 2.74%
- O=C(CN1CCN(C(=O)c2cccs2)CC1)Nc1ccc(Br)cc1 — lower, -68.2%
- O=C(CN1CCN(C(=O)c2ccccc2F)CC1)Nc1ccc(Br)cc1 — lower, -56.5%
- O=C(Nc1ccc(N2CCN(C(=O)c3cccs3)CC2)cc1)c1ccc([N+](=O)[O-])o1 — lower, -15.8%
- O=C(Nc1ccc(N2CCN(C(=O)c3cccs3)CC2)cc1)c1ccc(Br)o1 — lower, -52.7%
- O=C(NCCN1CCN(C(=O)c2cccs2)CC1)C(=O)Nc1ccc(Br)cc1 — lower, -44.8%
- O=C(Nc1ccc(N2CCN(C(=O)c3cccs3)CC2)cc1)c1ccco1 — higher, 17.4%
- CCC(=O)Nc1ccc(N2CCN(C(=O)c3cccs3)CC2)cc1 — lower, 3.02%
- O=C(CN1CCN(Cc2ccccc2)CC1)Nc1ccc(Br)cc1 — lower, -48.3%
- O=C(CN1CCN(C(=O)c2ccco2)CC1)Nc1ccc(Br)cc1 — lower, 10.5%
- Cc1ccc(NC(=O)c2ccc3ccccc3n2)cc1S(=O)(=O)N1CCOCC1 — higher, 14%
- CCOP1(=S)Oc2cc3c(cc2C(C(=O)OC)(C(F)(F)F)O1)OCO3 (stereo not shown) — lower, 5.27%
- Cn1c(=O)n(C)c2cc(N3CCCC3)c(NC(=O)c3cccc(F)c3)cc21 — lower, 10.3%
- Br.Cc1ccc(C2=CSC3=NCCN23)cc1 — lower, 11.3%
- CCOc1ccc(C2=CSC3=NCCN23)cc1[N+](=O)[O-] — lower, -61%
- CCCOc1ccc(C2=CSC3=NCCN23)cc1[N+](=O)[O-] — lower, -68.4%
- CCCCOc1ccc(C2=CSC3=NCCN23)cc1[N+](=O)[O-] — lower, -52.1%
- Br.CC(C)Cc1ccc(C2=CSC3=NCCN23)cc1 — lower, -60.9%
- O=[N+]([O-])c1ccc(C2=CSC3=NCCN23)cc1 — lower, -0.955%
- CCCOc1ccc(C2=CSC3=NCCN23)cc1Cl — lower, -23.5%
- Br.COc1ccc(C2=CSC3=NCCN23)cc1OC — lower, 7.66%
- CCOc1ccc(C2=CSC3=NCCN23)cc1Cl — lower, 10.2%
- Br.CCc1ccc(C2=CSC3=NCCN23)cc1 — lower, 1.72%
- CCCOc1ccc(C2=CSC3=NCCN23)cc1.Cl — lower, -0.939%
- COc1ccc(C2=CSC3=NCCN23)cc1[N+](=O)[O-] — lower, 2.48%
- CCCCn1c(N)c(N(CCOC)C(=O)CN2CC=C(c3ccccc3)CC2)c(=O)[nH]c1=O — lower, 10.3%
- O=C(Cn1nnc(-c2ccc(Cl)cc2)n1)NC1CCS(=O)(=O)C1 (stereo not shown) — lower, 0.0052%
- Cc1ccc(Cn2c(N)c(S(=O)(=O)c3cccs3)c3nc4ccccc4nc32)cc1 — lower, 5.35%
- CCn1c(SCC(=O)N/N=C/c2c[nH]c3ccccc23)nnc1-c1ccc(C)cc1 — lower, 9.39%
- O=C1c2ccccc2C(=O)C1c1ccnc2ccccc12 — lower, 11.7%
- Cc1ccccc1N(CC(=O)NCc1ccc2c(c1)OCO2)C(=O)CCC(=O)Nc1ccccn1 — lower, 6.43%
- CCC1(CC)NC(=O)N(CC(=O)Nc2ccc(S(=O)(=O)N3CCOCC3)cc2)C1=O — lower, 3.3%
- CCC1CCC(N2CCN(c3ccc([N+](=O)[O-])cc3)CC2)CC1 (stereo not shown) — lower, -74.5%
- O=[N+]([O-])c1ccc(N2CCN(c3ccc(F)cc3)CC2)cc1 — lower, 5.71%
- O=[N+]([O-])c1ccc(N2CCN(c3ccccc3)CC2)cc1 — lower, 9.45%
- CCN1CCC(N2CCN(c3ccc(F)cc3)CC2)CC1 — lower, 10.6%
- CCC1CCC(N2CCN(c3ccc(F)cc3)CC2)CC1 (stereo not shown) — lower, -2.92%
- O=[N+]([O-])c1ccc(N2CCN(CC3CCCCC3)CC2)cc1 — lower, -23%
- CCN1CCC(N2CCN(c3ccc(Cl)cc3)CC2)CC1 — lower, 10.7%
- CCCN1CCC(N2CCN(c3ccc([N+](=O)[O-])cc3)CC2)CC1 — lower, -62.7%
- CC1CCC(N2CCN(c3ccc([N+](=O)[O-])cc3)CC2)CC1 (stereo not shown) — lower, -67.8%
- Cc1ccnc(N2C(=O)OC(C)(C)C2(C)O)c1 (stereo not shown) — lower, -0.922%
- C=CCS(=O)(=O)N1CCCC(C(=O)c2cccc(Cl)c2)C1 (stereo not shown) — higher, 14.2%
- O=C(NS(=O)(=O)c1ccccc1)c1ccccc1O — lower, 0.636%
- O=C(NCc1ccc2c(c1)OCO2)c1cc(-c2ccccc2Cl)on1 — lower, 12.4%
- O=C(O)CSC1=NC(=Nc2cccc(Cl)c2)C2(CCCCC2)N1c1ccccc1 — higher, 19.9%
- Cc1cc(OC(C)C(=O)NCc2cccnc2)c2c(C)cc(=O)oc2c1 (stereo not shown) — lower, 9.3%
- Cc1ccccc1CNC(=O)Cc1ccccc1[N+](=O)[O-] — lower, 0.014%
- Cc1c(C(=O)Nc2cccc([N+](=O)[O-])c2)sc2ncn(CC(=O)N3CCOCC3)c(=O)c12 — higher, 14.1%
- CCc1nnc(NC(=O)c2ccc(-c3ccccc3F)o2)s1 — lower, 11.7%
- Cc1cc(C)n(-c2nnc(N3CCN(c4ccccc4)CC3)nn2)n1 — lower, 4.59%
- Cc1cc(N2CCC(C)CC2)nc(-n2nc(C)cc2C)n1 — lower, -9.09%
- Cc1cc(N2CCN(c3ccccc3)CC2)nc(-n2nc(C)cc2C)n1 — lower, -51%
- O=C(Cc1cccc(NC(=O)C2CCCN(C(=O)C3CCC3)C2)c1)Nc1cccc(C(=O)N2CCCC2)c1 (stereo not shown) — lower, 9.32%
- COc1ccc(C(=O)N2N=C(c3cccc(NS(C)(=O)=O)c3)CC2c2cccs2)cc1 (stereo not shown) — lower, -22.1%
- COc1cccc(C(=O)N/N=C/c2ccc(OC3CSC3)cc2)c1 — lower, 12.7%
- O=C(N/N=C/c1ccc(OC2CSC2)cc1)c1ccccc1 — lower, -0.636%
- Cc1cccc(C(=O)N/N=C/c2ccc(OC3CSC3)cc2)c1 — lower, -59.8%
- CN(CC(=O)Nc1ccccc1C(F)(F)F)C(=O)COc1ncnc2sccc12 — lower, 6.31%
- O=C(O)CCC(=O)NCc1cn(-c2ccccc2)nc1-c1cccc(Br)c1 — lower, 9.76%
- CN(C)S(=O)(=O)c1ccc(N2CCCC2)c(C(=O)N2CCN(c3ccc([N+](=O)[O-])cc3)CC2)c1 — lower, -84%
- O=C(c1cc([N+](=O)[O-])ccc1N1CCOCC1)N1CCN(c2ccc([N+](=O)[O-])cc2)CC1 — lower, -74%
- Cc1cccc(N2CCN(C(=O)c3cc(S(=O)(=O)N(C)C)ccc3N3CCCC3)CC2)c1C — lower, 5.76%
- Cc1ccc(S(=O)(=O)N2CCN(C(=O)c3cc(S(=O)(=O)N(C)C)ccc3N3CCCC3)CC2)cc1 — lower, 13.1%
- O=C(c1cc([N+](=O)[O-])ccc1Cl)N1CCN(c2ccccc2)CC1 — lower, 4.13%
- O=C(c1cc([N+](=O)[O-])ccc1N1CCOCC1)N1CCOCC1 — lower, 12.4%
- O=C(c1cc([N+](=O)[O-])ccc1Cl)N1CCN(c2ccc(F)cc2)CC1 — lower, 0.85%
- O=C(c1cc([N+](=O)[O-])ccc1Cl)N1CCN(c2ccc([N+](=O)[O-])cc2)CC1 — lower, -58.8%
- O=C(c1cc([N+](=O)[O-])ccc1N1CCOCC1)N1CCN(c2ccccc2)CC1 — lower, 7.19%
